Shown are actives, neighbours in structure and some others; about 7.8% of the full set was active somewhere.
Vaccinia mCherry: inhibitors of vaccinia virus infection (mCherry reporter signal); Vaccinia virus mCherry reporter infection, fluorescence; Potency, µM (series often up to 36.5 µM), most hits filed as inhibitors; 310,000 compounds, 0.63% hits; AID 720579; calls by dose curve; tested in A549 cells; also: nearly all actives have a fitted effect of over 35% in size
Lassa entry inh: inhibitors of Lassa virus binding or cell entry | Lassa virus pseudotype entry inhibition, cell reporter | Potency, µM (top dose mostly 37.9 µM), usual class: inhibitors | 300,000 compounds, 1.2% hits; calls by dose curve; tested in HEK293 cells; also: nearly all actives have a fitted effect of over 50% in size
HCMV antiviral: human cytomegalovirus inhibition. HFF cells, HCMV-luciferase reporter, 72 h; stronger effect = lower value. activity change, negative = inhibition, % at 57.5 µM. 410,000 compounds, 4.5% hits; in the data active = activity change below about -60%; inconclusive = no clear call, values can overlap the other calls; inactive = above about -39%
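After 16 h attachment at 37C, HFF cells received test compound and HCMV-luciferase (1 PFU/cell); reporter luminescence read 72 h later, data normalized against buffer-only and known inhibitor Salinomycin.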
VACV Venus inh: inhibitors of vaccinia virus (Venus reporter) | 330,000 compounds, 0.46% hits | AID 720580 | Potency, µM (series often up to 36.5 µM), hits mostly inhibitors | Vaccinia virus Venus reporter expression, fluorescence; calls by dose curve; tested in A549 cells; also: nearly all actives have a fitted effect of over 30% in size
HCV inhibitor: blocks hepatitis C virus; 340,000 compounds, 3.4% hits; Potency, µM (highest dose often 41.8 µM), most hits filed as inhibitors; Huh7.5.1 HCVcc-Cre infection, luciferase reporter, 44 h; active = well fitted inhibition curve with a large enough effect; inconclusive = small, poorly fitted or top-dose-only effect, or another doubt; inactive = no such curve, though single readings can be large or run the other way
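Compounds are dispensed onto cells plated 4 h earlier at 1,000 per well, with HCVcc-Cre virus (about 0.5 moi) added next. Following 44 h of culture, luminescent signal is measured for 15 sec after 15 min with substrate at room temperature.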
Marburg entry inh: blocks Marburg virus binding to or entry into cells. Marburg virus pseudotyped entry inhibition, cell reporter. Potency, µM (titrated, usually from 37.8 µM), actives largely listed as inhibitors. 300,000 compounds, 1.8% hits. AID 540276; calls by dose curve; tested in HEK293 cells
A number is an active result; ! = not active in a repeat; [ ] = dose if it differs, or a comment.

Results for O=C(N/N=C/c1ccc(F)cc1)c1cc(-c2ccc3c(c2)OCO3)n[nH]1 ?
Vaccinia mCherry: inactive[7.34 µM]; Lassa entry inh: 8.91µM; HCMV antiviral: inactive; VACV Venus inh: inactive[7.34 µM]; HCV inhibitor: inconclusive; Marburg entry inh: inactive

How did COc1ccccc1NC(=O)C1=C(C)N(c2ccccc2)C(=S)NC1c1cccc(C(F)(F)F)c1 (stereo not given) do in these assays?
Lassa entry inh: inconclusive; HCMV antiviral: -95.8; HCV inhibitor: inconclusive; Marburg entry inh: inconclusive

What do the screens show for `CC(C)c1nnc(N2C(=O)c3oc4ccccc4c(=O)c3C2c2ccccc2F)s1` (stereo not given)?
Vaccinia mCherry: inactive; Lassa entry inh: inactive; HCMV antiviral: inactive; VACV Venus inh: inactive; Marburg entry inh: inactive

Results for COc1ccc(CNCCC(c2ccc(OC(C)C)cc2)c2ccccc2OC)cc1 (stereo not given) ?
HCMV antiviral: -98.6; HCV inhibitor: inconclusive

How did Nc1nc(N)nc(-c2cc(F)ccc2O)n1 do in these assays?
Vaccinia mCherry: inconclusive; HCMV antiviral: inactive; VACV Venus inh: 10µM; HCV inhibitor: inactive

Results for CCc1ccccc1NC(=O)COC(=O)c1c(C)nsc1NC ?
HCMV antiviral: inconclusive; HCV inhibitor: 4.5µM

What do the screens show for `O=C(/C=C/c1ccccc1)C1C(=O)c2ccccc2C1=O`?
Vaccinia mCherry: inactive; Lassa entry inh: inactive; HCMV antiviral: inactive; VACV Venus inh: inactive; HCV inhibitor: inconclusive; Marburg entry inh: inactive

Results for CC(=O)N1CCN(c2ccc(NCc3ccc(C)cc3)cc2)CC1 ?
Lassa entry inh: inactive; HCMV antiviral: inactive; HCV inhibitor: inactive; Marburg entry inh: inactive

What do the screens show for `COc1cc([N+](=O)[O-])cc(/C=N/NC(=O)c2cccnc2)c1O`?
HCMV antiviral: -88.1; HCV inhibitor: inactive

How did COc1ccc(CSc2nnnn2-c2ccccc2)cc1 do in these assays?
Lassa entry inh: inconclusive; HCMV antiviral: inactive; VACV Venus inh: inactive; HCV inhibitor: inactive; Marburg entry inh: inactive

How did COc1ccccc1N1CCN(C(=O)CCc2c(C)nn(-c3ccc(N4CCCC4)nn3)c2C)CC1 do in these assays?
Vaccinia mCherry: inactive; Lassa entry inh: inactive; HCMV antiviral: inactive; VACV Venus inh: inactive

How did CC1=C[C@@H](C)OC2(C1)C(=O)N(CC1CC1)c1cccc(Br)c12 (stereo not given in full) do in these assays?
Marburg entry inh: inactive

Results for Cc1nn(-c2ccc(N3CCCC3)nn2)c(C)c1CCC(=O)N1CCN(c2ccccc2F)CC1 ?
Vaccinia mCherry: inactive; Lassa entry inh: inactive; HCMV antiviral: -61.5; VACV Venus inh: inactive

What do the screens show for `Cc1ccc(-c2ccc(=O)n(Cc3ccc(F)cc3)n2)cc1`?
Vaccinia mCherry: inactive[7.34 µM]; Lassa entry inh: inactive; HCMV antiviral: -63!; VACV Venus inh: inactive[7.34 µM]; HCV inhibitor: inactive; Marburg entry inh: inactive

Results for CCCOc1ccc(NC(=O)CC2C(=O)N(c3cccc(OC)c3)C(=O)N2Cc2cccs2)cc1 (stereo not given) ?
Vaccinia mCherry: inactive; Lassa entry inh: inactive; HCMV antiviral: inactive; VACV Venus inh: inactive

Results for NC(COCc1ccccc1)c1csc(Nc2ncccn2)n1 (stereo not given) ?
Vaccinia mCherry: inactive; HCMV antiviral: inactive; VACV Venus inh: inactive

Results for CCOC(=O)c1c(C)[nH]c(C)c1S(=O)(=O)N1CCCC(C(=O)N2CCN(c3cccc(Cl)c3)CC2)C1 (stereo not given) ?
Vaccinia mCherry: inconclusive; Lassa entry inh: inconclusive; HCMV antiviral: -73; VACV Venus inh: inconclusive

How did Cc1cc(/C=C(\C#N)C(=O)N2CCOCC2)c(C)n1C1CCCC1 do in these assays?
HCMV antiviral: -83.8; HCV inhibitor: inactive; Marburg entry inh: inactive

How did Cc1ccc(NC(=O)c2ccc(NCCCN3CCOCC3)c([N+](=O)[O-])c2)cc1Cl do in these assays?
Vaccinia mCherry: inconclusive; Lassa entry inh: inconclusive; HCMV antiviral: inconclusive; VACV Venus inh: inconclusive; HCV inhibitor: 11.2µM; Marburg entry inh: inconclusive

How did N[C@@H](Cn1ccc(=O)c(O)c1)C(=O)O do in these assays?
Lassa entry inh: inconclusive; Marburg entry inh: inactive

Results for CCn1cc(C2=NC(C)(C)CO2)c2ccccc21 ?
Lassa entry inh: inactive; HCMV antiviral: inactive; HCV inhibitor: 3.2µM; Marburg entry inh: inactive

How did CCOc1ccccc1C1CC(=O)Nc2cc(C)c(C)cc21 (stereo not given) do in these assays?
HCMV antiviral: inactive; HCV inhibitor: inconclusive

Results for c1ccc(Nc2nc(-c3ccccc3)ns2)cc1 ?
Vaccinia mCherry: inactive; Lassa entry inh: inconclusive; HCMV antiviral: inactive; VACV Venus inh: inactive; HCV inhibitor: inconclusive; Marburg entry inh: 10µM

What do the screens show for `Cc1sc2ncnc(NCCc3ccc(S(N)(=O)=O)cc3)c2c1C`?
Vaccinia mCherry: inactive[1.46 µM]; Lassa entry inh: inconclusive; HCMV antiviral: -76; VACV Venus inh: inconclusive; HCV inhibitor: 1µM; Marburg entry inh: inconclusive

What do the screens show for `CC(C)c1ccc(S(=O)(=O)N2CCN(CC(=O)Nc3ccccc3C(F)(F)F)CC2)cc1`?
Vaccinia mCherry: inactive; Lassa entry inh: inactive; HCMV antiviral: inactive; VACV Venus inh: inactive

Results for Cc1ccccc1Cn1cc(/C=N/n2cnnc2)c2ccccc21 ?
Vaccinia mCherry: inconclusive; Lassa entry inh: inconclusive; HCMV antiviral: inactive; VACV Venus inh: inconclusive; HCV inhibitor: inactive; Marburg entry inh: inconclusive

How did Cc1ccc(C)c(NC(=O)C(=O)NCCc2csc(-c3cccc(F)c3)n2)c1 do in these assays?
Vaccinia mCherry: inactive; Lassa entry inh: inactive; HCMV antiviral: inactive; VACV Venus inh: inactive

What do the screens show for `Cc1cc(SCC(=O)N/N=C/c2ccc(O)cc2O)c(C)cc1Br`?
Lassa entry inh: 4.6µM; HCMV antiviral: -83; HCV inhibitor: inconclusive; Marburg entry inh: inconclusive

Results for COc1ccc(C(=O)Nc2cccc([N+](=O)[O-])c2)cc1Br ?
Vaccinia mCherry: inactive; Lassa entry inh: inconclusive; HCMV antiviral: inactive; VACV Venus inh: inconclusive; HCV inhibitor: inconclusive; Marburg entry inh: inconclusive

How did Cc1occc1C(=O)N/N=C/c1ccc(-c2ccccc2)cc1 do in these assays?
Vaccinia mCherry: inactive; Lassa entry inh: 7.94µM; HCMV antiviral: inactive; VACV Venus inh: inactive; HCV inhibitor: inactive; Marburg entry inh: inconclusive

How did COc1ccc(/C=N/NC(=O)c2ccc(N(C)S(=O)(=O)c3ccccc3)cc2)c(OC)c1 do in these assays?
Vaccinia mCherry: inactive; HCMV antiviral: inactive; VACV Venus inh: inactive; HCV inhibitor: inactive

How did COc1cc(C2CC(=O)N(Cc3cccc(F)c3)c3ccccc3S2)cc(OC)c1OC (stereo not given) do in these assays?
Vaccinia mCherry: inactive; HCMV antiviral: -95; VACV Venus inh: inactive; Marburg entry inh: inactive

How did CCN(CC)C(=O)CSc1nc(C)cc(C)c1C#N do in these assays?
Vaccinia mCherry: inactive; Lassa entry inh: inactive; HCMV antiviral: inactive; VACV Venus inh: inactive; HCV inhibitor: inactive; Marburg entry inh: inactive

Results for CCCCOc1ccc(C(=O)Nc2ccc3c(c2)N(C(C)=O)CCC3)cc1 ?
Vaccinia mCherry: inactive; Lassa entry inh: inactive; HCMV antiviral: inconclusive; VACV Venus inh: inactive

What do the screens show for `CC(NC(=O)COC(=O)c1c[nH]c2ccccc12)c1ccccc1` (stereo not given)?
Vaccinia mCherry: inactive; Lassa entry inh: 8.91µM; HCMV antiviral: inactive; VACV Venus inh: inactive; HCV inhibitor: inactive; Marburg entry inh: inactive

Results for COc1ccc(-c2noc(CNC(=O)c3cc(OC)c(OC)c(OC)c3)n2)cc1 ?
Vaccinia mCherry: inactive; Lassa entry inh: inactive; HCMV antiviral: inactive; VACV Venus inh: inactive; Marburg entry inh: inconclusive

Source: PubChem (National Center for Advancing Translational Sciences (NCATS))
